Only some compounds are listed: those with a hit (about 19% of all), similar ones and a draw of the others.
HepG2 viability: kills HepG2 cells in TGF-b inhibitor counter-screen; HepG2 CAGA-GFP viability, ATP luminescence, 18 h; Potency, µM (doses to about 46.1 µM), without a hit: top-dose activity change, negative = cytotoxicity, most hits filed as cytotoxic; actives 0.76% (n = 410,000); AID 588856; note: potency is the fitted concentration of half-maximal effect
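HepG2 CAGA-GFP cells (1000/well, DMEM with 1% FBS) received compound, then TGF-beta at 500 pg/mL final, and were incubated 18 hours at 37 degrees C. Viability was read by CellTiter-Glo luminescence. Media-only wells were set as complete cell-killing and DMSO as no toxicity.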
TDP1 block: inhibitors of human tyrosyl-DNA phosphodiesterase TDP1; Q9NUW8; recombinant TDP1, AlphaScreen DNA substrate cleavage; actives 0.28% (n = 350,000); Potency, µM (series often up to 130 µM), for inactives: at the highest dose activity change, negative = inhibition, hits mostly inhibitors; note: potency is the fitted concentration of half-maximal effect; % is set by controls: 0 for no effect and ±100 for the full control effect; nearly all actives have a fitted effect of over 40% in size
Target sequence (Q9NUW8 whole entry, looked up): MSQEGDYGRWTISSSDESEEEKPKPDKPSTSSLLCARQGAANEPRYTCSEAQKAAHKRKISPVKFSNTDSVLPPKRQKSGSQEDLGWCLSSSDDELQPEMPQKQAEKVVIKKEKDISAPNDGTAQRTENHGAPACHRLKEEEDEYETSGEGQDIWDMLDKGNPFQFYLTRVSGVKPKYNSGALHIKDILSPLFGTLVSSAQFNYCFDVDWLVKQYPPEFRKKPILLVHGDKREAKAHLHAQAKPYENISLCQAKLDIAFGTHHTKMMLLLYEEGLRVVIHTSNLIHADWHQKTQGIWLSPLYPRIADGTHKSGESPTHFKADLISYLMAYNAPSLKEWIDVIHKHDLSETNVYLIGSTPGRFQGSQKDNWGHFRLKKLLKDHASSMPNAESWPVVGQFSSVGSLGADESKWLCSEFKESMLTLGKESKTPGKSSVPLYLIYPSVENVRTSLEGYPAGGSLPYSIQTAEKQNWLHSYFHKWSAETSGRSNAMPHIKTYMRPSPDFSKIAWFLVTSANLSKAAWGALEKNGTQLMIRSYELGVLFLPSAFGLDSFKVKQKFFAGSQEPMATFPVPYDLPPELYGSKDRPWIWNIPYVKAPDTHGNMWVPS
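Recombinant human Tdp1 (E. coli-expressed, 1 nM final) preincubated with compounds 15 min at room temperature, then 5'-biotin/3'-phosphotyrosine-FITC DNA substrate (15 nM final) added for 5 min. AlphaScreen beads (10 ug/ml final) added 10 min; cleavage lowers signal.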
IL-1B inflam inh: inhibitors of inflammasome signaling (IL-1 beta secretion); THP-1 LPS/ATP IL-1B secretion, AlphaLISA, 16 h; hits give low values; activity change, % at 57.5 µM; actives 4.7% (n = 360,000); AID 743279; in the data active = activity change below about -50%; inconclusive = mostly about -30% to -49%; note: % is set by controls: 0 for no effect and ±100 for the full control effect
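Secreted IL-1B measured by AlphaLISA bead assay after 16 h compound exposure of THP-1 cells; compounds (final up to 57.5 uM) added 1 h before LPS (250 ng/mL) and ATP (1.25 mM) stimulation; lower signal means less secretion.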
TGFb inhibitor: blocks TGF-b signaling. Potency, µM (titrated, usually from 46.1 µM), for the others: top-dose activity, negative = inhibition, most hits filed as inhibitors. HepG2 CAGA-GFP TGF-b/SMAD3 reporter, GFP fluorescence, 18 h; TGF-beta stimulated, 500 pg/mL final. AID 588855. actives 1.2% (n = 410,000); note: potency is the fitted concentration of half-maximal effect; % is set by controls: 0 for no effect and ±100 for the full control effect; nearly all actives have a fitted effect of over 65% in size
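TGF-beta reporter screen: HEPG2 CAGA-GFP, 1% FBS, 500 pg/mL TGF-beta final, 18 h; per-cell GFP summed per well; curves fitted and categorized by class.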
DT40 TDP1 CPT: DT40-hTDP1 cell growth loss with CPT. chicken DT40 Tdp1-/-;hTDP1 cells + 20 nM CPT, ATP luminescence, 48 h. Potency, µM (top dose mostly 46.2 µM), inactives show top-dose activity change, negative = growth inhibition, hits mostly inhibitors. actives 12% (n = 420,000); note: potency is the fitted concentration of half-maximal effect; % is set by controls: 0 for no effect and ±100 for the full control effect; nearly all actives have a fitted effect of over 55% in size
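Chicken DT40 Tdp1-/- cells stably complemented with human TDP1 were seeded at 400 cells/well in medium containing 20 nM camptothecin, exposed to pin-transferred compounds, and grown at 37 °C for at least 48 hr. Viability was read as ATP luminescence.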
DT40 TDP1 no CPT: qHTS for Inhibitors of human tyrosyl-DNA phosphodiesterase 1 (TDP1): qHTS in cells in absence of CPT; actives 15% (n = 420,000); AID 686978, 2013; Potency, µM (highest dose often 46.2 µM), for inactives: at the highest dose activity change, negative = growth inhibition, actives largely listed as inhibitors; DT40 Tdp1-/- hTDP1 cells, no CPT, ATP luminescence, 48 h; note: potency is the fitted concentration of half-maximal effect; % is set by controls: 0 for no effect and ±100 for the full control effect; nearly all actives have a fitted effect of over 55% in size
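A cellular qHTS used chicken DT40 cells lacking endogenous Tdp1 but carrying stably transfected human TDP1. Compounds were applied without camptothecin, and cell growth kinetics were judged by ATP-dependent luminescence after ≥48 hr.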
Active calls of the source: *; u = inconclusive; x = no result shown. Unless noted, calls come from the whole dose curve; as a rule, active = well fitted curve in the direction sought with a large enough effect; inconclusive = small, poorly fitted or top-dose-only effect, or another doubt; inactive = no such curve, though single readings can be large; an effect the other way counts as inactive or inconclusive.

SMILES	HepG2 viability	TDP1 block	IL-1B inflam inh	TGFb inhibitor	DT40 TDP1 CPT	DT40 TDP1 no CPT
COc1cccc(CN2CCNC(=O)C2CC(=O)N(Cc2cnn(C)c2)C(C)C)c1 (stereo not given)	30%	5%	4	6%	11%	-14%
CCOc1ccccc1C(=O)Nc1c(C(=O)Nc2ccc(F)cc2)oc2ccccc12	8%	9%	x	u	4.1µM*	2.3µM*
COc1cc(F)ccc1-c1csc(C(NC(C)=O)c2cccc(F)c2)n1 (stereo not given)	3%	x	-15	13%	u	u
C[N+](C)(C)C(Cc1ccccc1)C(=O)[O-] (stereo not given)	13%	x	2	9%	6%	-10%
O=C(c1cc(-c2cccs2)nc2ccccc12)N1CCN(CCO)CC1	5%	0%	-1	15%	4%	-2%
O=C1CCCN1c1ccc(S(=O)(=O)N2CCCCC2)cc1[N+](=O)[O-]	6.3µM*	-1%	0	-6%	-8%	-28%
C=CCOc1ccc(/C=C2\SC(=S)N(NS(=O)(=O)c3ccc(C)cc3)C2=O)cc1	0%	x	1	u	9%	-8%
COc1ccc(-c2nc3ccc(Cl)cn3c2Cc2cccc(F)c2)cc1OC	0%	x	0	-24%	23µM*	21µM*
O=C1CC(c2ccc(Cl)cc2)Sc2nc(-c3ccc(F)cc3)nn21 (stereo not given)	11%	x	x	3%	-20%	0%
CCCCCN1C=CC(=C2C(=O)c3ccccc3C2=O)C=C1	-15%	-2%	-18	-27%	13µM*	u
CCN(CC)CCNc1nc2c(c(=O)n(C)c(=O)n2C)n1C/C=C(/C)Cl	-6%	6%	-8	-25%	-18%	-23%
CC(=O)c1cccc(NC(=O)C2C(c3ccccc3)C2(Cl)Cl)c1 (stereo not given)	-20%	-3%	-23	-19%	-23%	-22%
CCc1ccc(NC(=O)CCCc2nc(-c3ccco3)no2)cc1	-20%	-4%	x	0%	u	u
Cc1cccc(NC(=O)CSc2nc(-c3cccc(C)c3)nc3c2Cc2c(CO)cnc(C)c2O3)c1	8%	0%	x	-4%	u	-29%
OCC(O)COc1ccc(Cl)cc1 (stereo not given)	x	x	x	x	-17%	-21%
Cc1ccccc1C(C(=O)NCc1ccccc1)N(Cc1ccco1)C(=O)c1ccccn1 (stereo not given)	-6%	2%	-15	-2%	u	15µM*
O=C(Nc1ccccc1N1CCOCC1)c1cc(=O)[nH]c2ccccc12	-9%	1%	6	-2%	u	16µM*
O=C(NC1CCCCC1)c1cccc(OCc2ccccc2)c1	-2%	3%	-74*	-7%	u	u
Cc1ccccc1OCC(=O)Nc1ccc(N2CCOCC2)cc1N1CCOCC1	-7%	6%	-2	5%	u	u
CCOc1cccc2c1OC1(C)CC2NC(=O)N1c1cccc(C(=O)NCc2ccccn2)c1 (stereo not given)	-8%	4%	31	-19%	-14%	-9%
CCc1nc2c(c(=O)c3ccccc3n2C)c(=O)n1C1CCCCCC1	-34%	3%	-7	0%	u	16µM*
COc1cc(NC(=O)c2ccc(OC)c([N+](=O)[O-])c2)ccc1NC(=O)c1cccs1	0%	0%	12	u	5%	6%
CCOC(=O)c1c(-c2ccc(OC)cc2)csc1NC(=O)CCN1CCOCC1	-11%	3%	-10	-3%	u	18µM*
Cc1cccc(NC(=O)/C(=C/c2cccc([N+](=O)[O-])c2)NC(=O)c2cccs2)c1	-5%	5%	-6	-15%	-46%	1.8µM*
Cn1cc(C(=O)N2CCN(c3cccc(Cl)c3)CC2)c(=O)c2cc(S(=O)(=O)N3CCOCC3)ccc21	8%	3%	20	10%	8%	9%
SMILES	HepG2 viability	TDP1 block	IL-1B inflam inh	TGFb inhibitor	DT40 TDP1 CPT	DT40 TDP1 no CPT
O=C(Nc1ccc(Cl)c(Cl)c1)N(Cc1c[nH]c2ccccc12)C1CCCCC1	-1%	2%	x	-7%	5.8µM*	9.2µM*
COc1ccccc1OCCSc1nc(C)c(Cc2ccccc2)c(=O)[nH]1	-3%	-1%	43	-18%	1%	11%
Cc1ccc(S(=O)(=O)N2CCCCC2)cc1NC(=O)CCc1nc2ccccc2c(=O)[nH]1	-4%	x	8	-19%	u	u
O=C(O)c1cc2ccccc2c2c1C(=O)c1ccccc1-2	-2%	x	17	-5%	-9%	-3%
COc1ccc(C)cc1NS(=O)(=O)c1ccc2c(c1)[C@H]1C=CC[C@H]1[C@@H](c1cccc(Cl)c1)N2	-18%	x	x	u	13µM*	21µM*
CCOc1c(OC(C)=O)ccc(/C=C/c2ccc3cccc(OC)c3n2)c1[N+](=O)[O-]	-38%	3%	5	-22%	u	16µM*
O=C(NCC1OCCc2ccccc21)c1ccc(NC(=O)c2cccc(Br)c2)cc1 (stereo not given)	-21%	3%	18	-13%	7.3µM*	7.3µM*
CC(C)c1ccc(NC(=O)c2ccc(CN3CC(=O)N4CCCCC4C3=O)cc2)cc1 (stereo not given)	-30%	4%	x	-26%	u	16µM*
CC(C)Nc1nc(NC(C)C)nc(N(C#N)CCOc2ccc(Cl)cc2Cl)n1	-35%	8%	-13	u	18µM*	u
COc1ccc2c(C#CCCO)c(-c3ccc(S(C)(=O)=O)cc3)sc2c1	-3%	-3%	16	-7%	u	u
CCCn1c(SCC(=O)Nc2cccc(C)n2)nc2c1c(=O)n(C)c(=O)n2C	2%	-5%	22	u	18µM*	u
CC(C)(C)NC(=O)c1cc(NC(=O)c2cccs2)cc(NC(=O)c2cccs2)c1	-13%	2%	-9	u	u	21µM*
Cn1cnc(S(=O)(=O)N2CCC(C(=O)NCc3ccc(F)cc3)CC2)c1	-1%	4%	x	9%	4%	-5%
CCC(=O)Nc1cc(-c2nnc(OC)c3ccccc23)ccc1N1CCOCC1	3%	6%	-21	2%	-27%	u
COc1ccc(S(=O)(=O)N(CC(=O)Nc2ccc(S(=O)(=O)N3CCOCC3)cc2)c2ccccc2)cc1	-28%	1%	19	-16%	-68%	0.16µM*

Assay outcomes: PubChem, National Center for Advancing Translational Sciences (NCATS)
